Data taken from PubChem BioAssay (Tox21).
Values joined by “and” are separate entries in the source; they are usually repeats but may differ in a detail not shown here. Equal entries are not always repeated. Results filed as inconclusive are left out. Entries that show only a call come without a potency. Active and inactive are the calls of the source. Unless noted, the call rests on the fitted dose curve; in most records, active means well fitted curve in the direction sought with a large enough effect in the repeat runs; inconclusive means weak or mixed curves; inactive means no such curve, though single readings can be large; an effect the other way counts as inactive or inconclusive.

How the values were obtained:
[1] = target: Estrogen receptor beta (Homo sapiens) (UniProt Q92731); experiment: qHTS assay to identify small molecule agonists of the estrogen receptor beta (ER-beta) signaling pathway (AID 1259377; active means well fitted activation curve with a large enough effect in the signal ratio in the repeat runs, not every such curve was filed as active; the % refers to the signal ratio)
Procedure, shortened: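 A UAS-controlled beta-lactamase reporter in ER-beta-UAS-bla HEK293T cells reports receptor activation. Compounds act for 16 hr at 37C in 2% charcoal-stripped serum, and a FRET substrate is read by fluorescence after 2 hours.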

[2] = target: Estrogen receptor beta (Homo sapiens) (UniProt Q92731); experiment: qHTS assay to identify small molecule antagonists of the estrogen receptor beta (ER-beta) signaling pathway (AID 1259378; active means well fitted inhibition curve with a large enough effect in the signal ratio in the repeat runs, not every such curve was filed as active; the % refers to the signal ratio; further: potency means the concentration at half of the fitted maximal effect)
Procedure, shortened: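 Antagonist mode: compounds added to beta-lactamase reporter HEK293T ER-beta-UAS cells stimulated with E2 (1nM final), 16 hr at 37C. LiveBLAzer B/G FRET substrate, 2 hours room temperature, fluorescence read-out.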

[3] = qHTS assay to identify small molecule agonists of the androgen receptor (AR) signaling pathway in the presence of an antagonist - cell viability counter screen (AID 1259379);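 further: MDA-kb2 human breast cancer cells carrying an MMTV luciferase reporter; series mostly up to about 92 µM; nearly all actives have a fitted effect of over 25% in size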
Procedure, shortened: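 Viability counter screen: CellTiter-Fluor fluorescence, measured in the same wells as the luciferase read-out. MDA-kb2 cells, 3,000/well, with nilutamide at 3.0uM final and compounds at 15 concentrations, 16 hr at 37C, 0% CO2.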

[4] = qHTS assay to identify small molecule agonists of the estrogen receptor beta (ER-beta) signaling pathway - cell viability counter screen (AID 1259380); further: nearly all actives have a fitted effect of over 30% in size; further: potency means the concentration at half of the fitted maximal effect
Procedure, shortened: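 Luminescence read-out (CellTiter-Glo, 30 min, room temp) taken in the same wells as the beta-lactamase reporter assay; ER-beta-UAS-bla HEK293T cells exposed to DMSO-dissolved compounds for 16 hr at 37C in 2% charcoal-stripped FBS medium.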

[5] = target: Androgen receptor (Homo sapiens) (UniProt P10275); experiment: qHTS assay to identify small molecule agonists of the androgen receptor (AR) signaling pathway in the presence of an antagonist (AID 1259381; calls by dose curve; further: nearly all actives have a fitted effect of over 15% in size)
Procedure, shortened: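 Luciferase read-out (ONE-Glo, 30min room temperature) in MDA-kb2 MMTV-reporter cells; agonist mode run in presence of AR antagonist nilutamide, 3.0uM final. Compounds tested as 15-point series, 16hr exposure at 37C, 0% CO2.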

[6] = qHTS assay to identify small molecule antagonists of the estrogen receptor beta (ER-beta) signaling pathway - cell viability counter screen (AID 1259382);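 further: HEK293T cells carrying ER-beta-UAS-bla reporter stimulated with estradiol; series mostly up to about 92 µM; nearly all actives have a fitted effect of over 55% in size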
Procedure, shortened: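 Luminescent ATP read-out (CellTiter-Glo, 30 min, RT) taken in the same wells as the bla reporter assay. HEK293T ER-beta-UAS-bla cells in 2% charcoal-stripped FBS were exposed to compounds with 1nM E2 for 16 hr at 37C.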

[7] = target: Estrogen receptor (Homo sapiens) (UniProt P03372); experiment: qHTS assay to identify small molecule agonists of the estrogen receptor alpha (ER-alpha) signaling pathway in the presence of an antagonist (AID 1259383; calls by dose curve; further: nearly all actives have a fitted effect of over 15% in size; further: potency means the concentration at half of the fitted maximal effect; on activation: top concentration of the series differs between compounds)
Procedure, shortened: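 Luciferase luminescence (ONE-Glo, 30min at room temperature) measured in VM7Luc4E2 cells after 22hr compound exposure at 15 concentrations, with 10.0nM ICI-182,780 final present; cells express endogenous ER-alpha and carry four EREs upstream of luciferase.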

[8] = qHTS assay to identify small molecule agonists or antagonists of the thyroid stimulating hormone receptor (TSHR) signaling pathway - wild type cell line counter screen (AID 1259384; calls by dose curve)
Procedure, shortened: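 Counter screen in untransfected Hek293: compounds (15-point titration, triplicate) plus phosphodiesterase inhibitor Ro20-1724 added after 18 h plating; 30 min RT. Intracellular cAMP via competitive d2/cryptate immunoassay, 1 h incubation.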

[9] = target: Thyrotropin receptor (Homo sapiens) (UniProt P16473); experiment: qHTS assay to identify small molecule antagonists of the thyroid stimulating hormone receptor (TSHR) signaling pathway (AID 1259385; calls by dose curve; further: nearly all actives have a fitted effect of over 20% in size)
Procedure, shortened: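 Antagonist mode: compound-treated TSHR-expressing HEK293 cells were stimulated with 1.5 ng/mL TSH (final) in presence of Ro20-1724 for 30 min at RT. HTRF cAMP detection after 1 h; each compound tested at 15 concentrations, triplicate.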

[10] = qHTS assay to identify small molecule agonists of the estrogen receptor alpha (ER-alpha) signaling pathway in the presence of an antagonist - cell viability counter screen (AID 1259386);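 further: series mostly up to about 92 µM; cells exposed to compounds for 22 h at 37 °C before the viability read; nearly all actives have a fitted effect of over 30% in size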
Procedure, shortened: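 Read-out: CellTiter-Fluor fluorescence after 1hr reagent incubation, measured in the same wells as the luciferase readout. VM7Luc4E2 cells were exposed to 15 compound concentrations with 10.0nM ICI-182,780 for 22hr at 37C.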

[11] = target: Progesterone receptor (Homo sapiens) (UniProt P06401); experiment: qHTS assay to identify small molecule agonists of the progesterone receptor (PR) signaling pathway (AID 1346784; calls by dose curve; further: nearly all actives have a fitted effect of over 30% in size)
Procedure, shortened: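 Agonist mode, quantitative HTS format in a HEK 293T line expressing a UAS-controlled beta-lactamase reporter; 16 hr compound exposure at 37C in 2% charcoal-stripped FBS, then LiveBLAzer B/G FRET fluorescence.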

[12] = target: Progesterone receptor (Homo sapiens) (UniProt P06401); experiment: qHTS assay to identify small molecule antagonists of the progesterone receptor (PR) signaling pathway (AID 1346795; active means well fitted inhibition curve with a large enough effect in the signal ratio in the repeat runs, not every such curve was filed as active; the % refers to the signal ratio; further: potency means the concentration at half of the fitted maximal effect)
Procedure, shortened: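 HEK293T PR-UAS-bla reporter cells in charcoal-stripped serum (2%) received compound after a 6 hr settling period, followed by R5020 agonist at 1 nM final; 16 hr incubation preceded the FRET substrate step and fluorescence measurement.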

[13] = qHTS assay to identify small molecule agonists of the progesterone receptor (PR) signaling pathway - cell viability counter screen (AID 1346799; calls by dose curve; further: nearly all actives have a fitted effect of over 45% in size)
Procedure, shortened: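 Counter screen for cytotoxicity: compound-treated PR-UAS-bla HEK293T cells (16 hr, 37C, 5% CO2) were assayed with CellTiter-Glo, luminescence measured after 30 min at room temperature.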

[14] = qHTS assay to identify small molecule antagonists of the TGF-beta/Smad signaling pathway - cell viability counter screen (AID 1346824); further: nearly all actives have a fitted effect of over 50% in size
Procedure, shortened: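 Cytotoxicity counter-screen run in the same wells as the beta-lactamase Smad reporter read: CellTiter-Glo luminescence after 30 min at room temperature. HEK 293T SBE-bla cells had 5 hr compound exposure at 37 C with TGF-beta1 (0.25 ng/mL stock).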

[15] = qHTS assay to identify small molecule agonists of the TGF-beta/Smad signaling pathway - cell viability counter screen (AID 1346829); further: top concentration of the series differs between compounds; nearly all actives have a fitted effect of over 45% in size
Procedure, shortened: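 Tox21 qHTS format: SBE-bla HEK 293T cells treated with DMSO-dissolved compounds for 5 hr; CellTiter-Glo luminescence after 30 min at room temperature.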

[16] = qHTS assay to identify small molecule agonists of the TGF-beta/Smad signaling pathway (AID 1346859; active means well fitted activation curve with a large enough effect in the signal ratio in the repeat runs, not every such curve was filed as active; the % refers to the signal ratio; further: series mostly up to about 77 µM)
Procedure, shortened: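 Smad-responsive beta-lactamase reporter cells (HEK 293T) received compounds from DMSO stocks after overnight attachment, were incubated 5 hr, then treated 2 hr with FRET substrate before dual-emission fluorescence measurement (405 nm excitation).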

[17] = target: Thyrotropin-releasing hormone receptor (Homo sapiens) (UniProt P34981); experiment: qHTS assay to identify small molecule antagonists of the thyrotropin-releasing hormone receptor (TRHR) signaling pathway (AID 1346877; active means well fitted inhibition curve with a large enough effect in the repeat runs, not every such curve was filed as active; further: series mostly up to about 51 µM)
Procedure, shortened: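 HEK293/TRHR cells, 18 h, 37 °C; Ca2+ dye 2 h; cpd 5 min RT; TRH 1 nM final; fluorescence read 3 min, 1 s intervals; 15 concs, triplicate.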

[18] = target: Thyrotropin-releasing hormone receptor (Homo sapiens) (UniProt P34981); experiment: qHTS assay to identify small molecule agonists of the thyrotropin-releasing hormone receptor (TRHR) signaling pathway (AID 1346891; calls by dose curve;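 further: HEK293 cells expressing TRHR with calcium dye readout; series mostly up to about 58 µM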)
Procedure, shortened: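 Agonist-mode calcium mobilisation screen: TRHR-transfected HEK293 cells cultured overnight (18 h), dye-loaded for 2 h at 37 °C, exposed to compounds, and monitored by fluorescence for 3 min.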

[19] = Human pregnane X receptor (PXR) small molecule agonists, qHTS cell viability counter screen (AID 1346977); further: nearly all actives have a fitted effect of over 50% in size
Procedure, shortened: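 Measures live-cell protease fluorescence (CellTiter-Fluor) in PXR-Luc HepG2 cells treated 24hr with compounds at 37C. Cells had 5hr to attach before pin transfer of DMSO solutions.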

[20] = qHTS assay to identify small molecule antagonists of the progesterone receptor (PR) signaling pathway - cell viability counter screen (AID 1346798); further: series mostly up to about 92 µM; nearly all actives have a fitted effect of over 50% in size
Procedure, shortened: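 Same-well multiplex: after 16 hr at 37C with compound and R5020 stimulation, HEK293T cells carrying a UAS-bla reporter received LiveBLAzer substrate (2 hr RT), then CellTiter-Glo (30 min RT) for luminescent viability.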

Androgen receptor (Homo sapiens), sequence (P10275 whole entry, looked up): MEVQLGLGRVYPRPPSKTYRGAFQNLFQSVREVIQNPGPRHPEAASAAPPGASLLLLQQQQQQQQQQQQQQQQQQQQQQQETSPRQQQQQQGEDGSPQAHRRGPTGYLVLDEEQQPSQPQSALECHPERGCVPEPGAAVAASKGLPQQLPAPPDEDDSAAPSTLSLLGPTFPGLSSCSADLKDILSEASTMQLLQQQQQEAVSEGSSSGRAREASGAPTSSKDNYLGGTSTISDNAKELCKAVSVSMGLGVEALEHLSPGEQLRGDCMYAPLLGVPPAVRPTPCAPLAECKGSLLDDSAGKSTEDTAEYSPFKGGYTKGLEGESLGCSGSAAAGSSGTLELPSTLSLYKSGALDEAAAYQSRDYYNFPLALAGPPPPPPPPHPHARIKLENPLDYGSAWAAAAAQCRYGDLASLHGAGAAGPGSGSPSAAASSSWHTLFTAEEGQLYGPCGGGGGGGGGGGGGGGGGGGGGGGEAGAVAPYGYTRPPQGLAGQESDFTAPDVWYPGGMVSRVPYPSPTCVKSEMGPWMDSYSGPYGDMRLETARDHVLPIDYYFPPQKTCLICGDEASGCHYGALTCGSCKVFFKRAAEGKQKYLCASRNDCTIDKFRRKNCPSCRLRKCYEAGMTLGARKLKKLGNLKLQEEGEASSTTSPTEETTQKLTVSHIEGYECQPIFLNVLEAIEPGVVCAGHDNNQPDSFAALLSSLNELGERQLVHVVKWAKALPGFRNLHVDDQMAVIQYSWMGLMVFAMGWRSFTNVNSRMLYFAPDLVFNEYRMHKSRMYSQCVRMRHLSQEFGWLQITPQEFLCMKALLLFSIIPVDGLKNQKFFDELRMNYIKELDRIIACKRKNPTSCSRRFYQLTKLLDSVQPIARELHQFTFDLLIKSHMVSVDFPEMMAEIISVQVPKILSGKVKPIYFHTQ
Thyrotropin receptor (Homo sapiens), sequence (P16473 whole entry, looked up): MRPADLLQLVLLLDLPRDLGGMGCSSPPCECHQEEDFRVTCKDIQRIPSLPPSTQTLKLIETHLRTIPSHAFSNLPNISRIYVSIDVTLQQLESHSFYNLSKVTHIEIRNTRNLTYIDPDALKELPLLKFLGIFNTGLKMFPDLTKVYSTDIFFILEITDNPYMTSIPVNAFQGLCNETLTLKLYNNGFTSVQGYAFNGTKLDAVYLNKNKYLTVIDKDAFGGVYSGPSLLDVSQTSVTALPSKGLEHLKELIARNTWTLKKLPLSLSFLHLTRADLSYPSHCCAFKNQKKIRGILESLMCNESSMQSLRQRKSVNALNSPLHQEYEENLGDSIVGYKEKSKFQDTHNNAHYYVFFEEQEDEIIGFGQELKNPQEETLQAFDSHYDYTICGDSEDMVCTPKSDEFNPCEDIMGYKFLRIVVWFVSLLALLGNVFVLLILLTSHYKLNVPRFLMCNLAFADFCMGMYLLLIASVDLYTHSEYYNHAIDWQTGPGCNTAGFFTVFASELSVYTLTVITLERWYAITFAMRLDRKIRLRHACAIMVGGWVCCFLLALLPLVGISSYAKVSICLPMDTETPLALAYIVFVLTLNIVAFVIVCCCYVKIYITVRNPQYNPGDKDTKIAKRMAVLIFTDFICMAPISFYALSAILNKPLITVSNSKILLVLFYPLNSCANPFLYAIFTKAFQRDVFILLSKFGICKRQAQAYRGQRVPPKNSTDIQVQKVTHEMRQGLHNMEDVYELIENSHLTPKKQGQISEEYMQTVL
Estrogen receptor beta (Homo sapiens), sequence (Q92731 whole entry, looked up): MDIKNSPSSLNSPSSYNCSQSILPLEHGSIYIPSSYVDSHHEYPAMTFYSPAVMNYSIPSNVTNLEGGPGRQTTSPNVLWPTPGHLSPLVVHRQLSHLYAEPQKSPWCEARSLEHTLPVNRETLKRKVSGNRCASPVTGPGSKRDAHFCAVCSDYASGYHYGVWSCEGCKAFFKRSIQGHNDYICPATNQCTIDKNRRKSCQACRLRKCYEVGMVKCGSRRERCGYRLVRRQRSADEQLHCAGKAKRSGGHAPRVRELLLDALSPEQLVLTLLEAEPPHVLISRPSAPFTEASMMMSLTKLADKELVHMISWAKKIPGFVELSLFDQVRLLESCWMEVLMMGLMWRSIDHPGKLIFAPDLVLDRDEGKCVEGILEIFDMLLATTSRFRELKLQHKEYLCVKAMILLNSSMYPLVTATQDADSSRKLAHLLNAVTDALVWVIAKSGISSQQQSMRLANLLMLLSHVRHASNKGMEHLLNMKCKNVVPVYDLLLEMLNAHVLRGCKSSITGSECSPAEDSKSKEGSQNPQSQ
Progesterone receptor (Homo sapiens), sequence (P06401 whole entry, looked up): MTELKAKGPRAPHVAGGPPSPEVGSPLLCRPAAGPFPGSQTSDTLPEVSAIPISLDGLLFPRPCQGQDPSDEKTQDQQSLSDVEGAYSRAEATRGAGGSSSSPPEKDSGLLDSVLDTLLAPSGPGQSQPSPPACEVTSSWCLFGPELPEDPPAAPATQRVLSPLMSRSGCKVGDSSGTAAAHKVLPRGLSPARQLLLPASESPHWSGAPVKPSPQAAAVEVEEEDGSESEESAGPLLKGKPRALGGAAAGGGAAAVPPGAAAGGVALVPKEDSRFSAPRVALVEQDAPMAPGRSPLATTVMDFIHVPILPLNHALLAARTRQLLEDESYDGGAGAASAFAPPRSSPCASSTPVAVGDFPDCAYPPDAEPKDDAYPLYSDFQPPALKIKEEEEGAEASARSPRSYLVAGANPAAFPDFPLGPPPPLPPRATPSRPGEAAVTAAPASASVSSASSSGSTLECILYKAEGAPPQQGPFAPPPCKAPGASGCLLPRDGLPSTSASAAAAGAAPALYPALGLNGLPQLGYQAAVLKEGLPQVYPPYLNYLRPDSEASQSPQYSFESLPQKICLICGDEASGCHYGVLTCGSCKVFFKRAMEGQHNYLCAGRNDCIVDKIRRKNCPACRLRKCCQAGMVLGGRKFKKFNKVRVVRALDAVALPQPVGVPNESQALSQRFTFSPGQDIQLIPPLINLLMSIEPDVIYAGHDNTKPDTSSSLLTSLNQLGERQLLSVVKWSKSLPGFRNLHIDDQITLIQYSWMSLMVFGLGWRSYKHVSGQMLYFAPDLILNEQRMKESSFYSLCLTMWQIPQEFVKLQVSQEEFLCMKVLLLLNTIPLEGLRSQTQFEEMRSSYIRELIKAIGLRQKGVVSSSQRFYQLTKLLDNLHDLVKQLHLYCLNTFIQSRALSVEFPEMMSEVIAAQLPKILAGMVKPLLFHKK
Thyrotropin-releasing hormone receptor (Homo sapiens), sequence (P34981 whole entry, looked up): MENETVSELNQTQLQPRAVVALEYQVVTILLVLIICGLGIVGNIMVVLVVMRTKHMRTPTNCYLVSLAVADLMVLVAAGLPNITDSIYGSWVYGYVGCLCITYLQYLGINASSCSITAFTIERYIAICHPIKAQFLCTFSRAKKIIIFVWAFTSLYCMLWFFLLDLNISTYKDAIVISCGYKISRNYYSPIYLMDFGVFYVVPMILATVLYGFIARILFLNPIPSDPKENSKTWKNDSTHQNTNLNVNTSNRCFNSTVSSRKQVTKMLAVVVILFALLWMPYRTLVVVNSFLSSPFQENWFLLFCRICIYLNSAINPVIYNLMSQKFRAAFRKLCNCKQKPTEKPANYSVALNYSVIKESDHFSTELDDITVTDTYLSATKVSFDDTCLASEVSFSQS
Estrogen receptor (Homo sapiens), sequence (P03372 whole entry, looked up): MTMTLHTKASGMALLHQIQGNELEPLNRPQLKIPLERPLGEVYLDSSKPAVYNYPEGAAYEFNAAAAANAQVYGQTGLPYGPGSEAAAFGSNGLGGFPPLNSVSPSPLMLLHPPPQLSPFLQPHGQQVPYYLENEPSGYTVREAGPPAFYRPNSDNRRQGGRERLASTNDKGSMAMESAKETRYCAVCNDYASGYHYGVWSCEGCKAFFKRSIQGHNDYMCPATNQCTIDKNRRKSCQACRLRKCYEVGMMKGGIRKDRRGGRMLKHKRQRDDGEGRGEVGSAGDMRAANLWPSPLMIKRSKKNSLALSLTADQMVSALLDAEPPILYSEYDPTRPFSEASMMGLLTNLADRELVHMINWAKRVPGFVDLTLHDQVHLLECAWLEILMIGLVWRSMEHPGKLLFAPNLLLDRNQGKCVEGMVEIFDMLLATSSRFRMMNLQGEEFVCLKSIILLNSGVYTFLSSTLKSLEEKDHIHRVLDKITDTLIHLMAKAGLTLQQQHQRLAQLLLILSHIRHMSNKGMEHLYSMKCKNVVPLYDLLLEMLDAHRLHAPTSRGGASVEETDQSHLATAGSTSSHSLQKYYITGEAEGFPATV

| Structure (SMILES) | Potency [1] | Potency [2] | Potency [3] | Potency [4] | outcome [5] | Potency [6] | Potency [7] | Potency [8] | Potency [9] | Potency [10] | Potency [11] | Potency [12] | Potency [13] | Potency [14] | Potency [15] | Potency [16] | Potency [17] | outcome [18] | Potency [19] | Potency [20] |
| --- | --- | --- | --- | --- | --- | --- | --- | --- | --- | --- | --- | --- | --- | --- | --- | --- | --- | --- | --- | --- |
| O=[N+]([O-])/N=C1\NCCN1Cc1ccc(Cl)nc1 | inactive | inactive | inactive | inactive | inactive | inactive | inactive | inactive | inactive | inactive | inactive | inactive | inactive | inactive | inactive | inactive | inactive | inactive | inactive | – |
| CNC(=O)CSP(=S)(OC)OC | inactive | inactive | inactive | inactive | – | inactive | inactive | inactive | inactive | inactive | – | inactive | inactive | inactive | inactive | inactive | inactive | inactive | inactive | – |
| CN(C)P(=O)(N(C)C)N(C)C | inactive | inactive | inactive | inactive | – | inactive | inactive | inactive | inactive | inactive | inactive | inactive | inactive | inactive | inactive | inactive | inactive | inactive | inactive | – |
| N#Cc1cccnc1 | inactive | inactive | inactive | inactive | – | inactive | inactive | inactive | inactive | inactive | – | inactive | inactive | inactive | inactive | inactive | inactive | inactive | inactive | – |
| C=C(C)C#N | inactive | inactive | inactive | inactive | – | inactive | inactive | inactive | inactive | inactive | inactive | inactive | inactive | inactive | inactive | inactive | inactive | inactive | inactive | – |
| CC1=C(C(=O)Nc2ccccc2)SCCO1 | inactive | inactive | inactive | inactive | inactive | – | inactive | inactive | inactive | inactive | inactive | – | inactive | inactive | inactive | inactive | inactive | inactive | inactive | – |
| CCOP(=S)(OCC)OP(=S)(OCC)OCC | inactive | inactive | inactive | inactive | inactive | inactive | – | inactive | inactive | inactive | inactive | inactive | inactive | inactive | inactive | inactive | inactive | inactive | inactive | – |
| CCOS(=O)(=O)OCC | inactive | inactive | inactive | inactive | – | – | inactive | inactive | inactive | inactive | – | inactive | inactive | inactive | inactive | inactive | inactive | inactive | inactive | – |
| O=P(OCCCl)(OCCCl)OCCCl | inactive | inactive | inactive | inactive | – | – | – | – | – | inactive | – | inactive | inactive | inactive | inactive | inactive | inactive | inactive | inactive | inactive |
| [CH3][Sn]([Cl])([Cl])[Cl] | inactive | inactive | inactive | inactive | – | inactive | – | inactive | inactive | inactive | – | inactive | inactive | inactive | inactive | inactive | inactive | inactive | inactive | inactive |
| COP(=S)(OC)SCn1nnc2ccccc2c1=O | inactive | – | inactive | – | inactive | inactive | inactive | inactive | inactive | inactive | inactive | – | inactive | inactive | inactive | inactive | inactive | inactive | inactive | inactive |
| CCN(CC)C(=O)C(C)Oc1cccc2ccccc12 (stereo unspecified) | inactive | inactive | inactive | inactive | – | – | inactive | inactive | inactive | – | inactive | – | inactive | inactive | inactive | inactive | inactive | inactive | inactive | inactive |
| CC(C)(c1ccccc1)c1ccc(O)cc1 | – | 4.82 µM (active) and 7.7 µM (active) | inactive | 60.6 µM (active) | – | – | 15.2 µM (active) and 15.4 µM (active) | inactive | inactive | inactive | inactive | 7.63 µM (active) and 9.69 µM (active) | inactive | inactive | inactive | inactive | inactive | inactive | inactive | inactive |
| COc1ccc(O)c(C(C)(C)C)c1 | inactive | inactive | inactive | inactive | – | – | inactive | inactive | inactive | inactive | – | inactive | inactive | inactive | inactive | inactive | – | – | inactive | inactive |
| CS(=O)(=O)NC(=O)c1cc(Oc2ccc(C(F)(F)F)cc2Cl)ccc1[N+](=O)[O-] | inactive | – | inactive | inactive | – | inactive | – | inactive | inactive | inactive | inactive | inactive | inactive | inactive | inactive | inactive | – | – | inactive | inactive |
